The record followed here is PubChem BioAssay (NCI).

Compounds without any hit were thinned out: in the full panel of roughly 83,000, 20% have a hit.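 The endpoint reported here, percent growth, reads 100 for growth as untreated, 0 for no net growth and -100 for all cells dead.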 A number with no mark means an inactive call. Active and inactive are the calls of the source. How the source made its calls: active means growth percent below 10; inactive means the rest.

Some test systems named below: NCI-H23 lung; NCI-H226 lung; NCI-H322M lung; HOP-62 NSCLC; NCI-H460 lung; NCI-H522 lung; A549/ATCC NSCLC; 786-0 renal; COLO 205 colon; DU-145 prostate; K-562 leukemia; MALME-3M melanoma; MDA-MB-231 breast; RXF 393 renal; SF-268 CNS; SF-295 CNS; SF-539 CNS; UACC-257 melanoma; M14 melanoma.
Common to all, as to assay: NCI-60 one-dose screen, 48 h (100 = growth as untreated, 0 = no growth, -100 = all killed)
Common to all, as to settings: 10 µM unless noted

In the case of `CCNC(=O)N1CCc2cc(OC)c(OCCc3ccc(OC)cc3)cc2C1c1ccc(Cl)cc1C` (stereo unspecified), the growth with NCI-H23 lung is 25.1%; in the assay on NCI-H226 lung, 32.4%; with NCI-H322M lung, 46.6%; in the assay on HOP-62 NSCLC, 27.7%; in the assay with NCI-H460 lung, 1.35% (active); with NCI-H522 lung, -16.2% (active). Further, the growth is 9.93% (active) with A549/ATCC NSCLC; 9.78% (active) in the assay with 786-0 renal; 13.9% in the assay with COLO 205 colon; 16.2% in the assay on DU-145 prostate; 12.3% in the assay on K-562 leukemia; 60.4% with MALME-3M melanoma. In addition, the growth is 12.4% in the assay on MDA-MB-231 breast; -4.98% (active) with RXF 393 renal; 27.1% in the assay on SF-268 CNS; 13.3% in the assay on SF-295 CNS; 5.79% (active) with SF-539 CNS; 44.7% in the assay on UACC-257 melanoma. Also, the growth with M14 melanoma is 17.5%.

`Cc1cc(-c2ccc(Cl)cc2)n(Cc2nnc(SCC(=O)Nc3ccc(S(N)(=O)=O)cc3)n2-c2ccc([N+](=O)[O-])cc2)n1`: the growth was 90.2% with NCI-H23 lung; 85.1% with NCI-H226 lung; 96% with NCI-H322M lung; 104% in the assay on HOP-62 NSCLC; 67.1% with NCI-H460 lung; 90% in the assay with NCI-H522 lung. For the same compound, the growth was 84.3% in the assay on A549/ATCC NSCLC; 109% in the assay with 786-0 renal; 97% in the assay on COLO 205 colon; 101% in the assay with DU-145 prostate; 64.3% with K-562 leukemia; 92.9% with MALME-3M melanoma. The growth with MDA-MB-231 breast was 93.3%; with RXF 393 renal, 75.9%; in the assay on SF-268 CNS, 95.6%; in the assay with SF-295 CNS, 73.4%; with SF-539 CNS, 97%; in the assay on UACC-257 melanoma it was 98.5%. Besides, the growth in the assay on M14 melanoma is 85.5%.

With `CCOC(=O)c1c(Nc2ccccc2)nn2c(-c3ccc(Cl)cc3)ccnc12`, the growth in the assay on NCI-H23 lung was 73.4%; with NCI-H226 lung it was 58.6%; with NCI-H322M lung it was 86.5%; in the assay with HOP-62 NSCLC, 56.7%; with NCI-H460 lung, 44.1%; with NCI-H522 lung it was 79.7%. The growth was 70.4% in the assay on A549/ATCC NSCLC; 64.7% with 786-0 renal; 82.1% in the assay with COLO 205 colon; 79.5% with DU-145 prostate; 81.1% in the assay on K-562 leukemia; 84% with MALME-3M melanoma. The growth in the assay on MDA-MB-231 breast was 75.4%; in the assay with RXF 393 renal, -10.6% (active); with SF-268 CNS it was 77%; with SF-295 CNS, 77.5%; in the assay on SF-539 CNS it was 71.7%; in the assay on UACC-257 melanoma, 104%. The growth in the assay on M14 melanoma is 96.5%.

Take `O=S(=O)(Nc1ccc2c(c1)OCO2)c1ccc(-c2cnc(C3CC3)o2)cc1`: the growth was 42% in the assay on NCI-H23 lung; 55.9% in the assay on NCI-H226 lung; 64.5% in the assay with NCI-H322M lung; 43.3% with HOP-62 NSCLC; 23.5% in the assay with NCI-H460 lung; 34.4% in the assay on NCI-H522 lung. Further, the growth in the assay on A549/ATCC NSCLC is 43.8%; in the assay with 786-0 renal, 46.2%; with COLO 205 colon, 35.3%; with DU-145 prostate, 44.6%; in the assay with K-562 leukemia, 12.3%; with MALME-3M melanoma it was 46.2%. Moreover, the growth is 46.2% in the assay with MDA-MB-231 breast; 34.9% with RXF 393 renal; 53.6% in the assay on SF-268 CNS; 9.2% (active) in the assay on SF-295 CNS; 33% with SF-539 CNS; 55% with UACC-257 melanoma. The growth in the assay on M14 melanoma was 22.8%.

In the case of `C=C=COc1cccc(/C(N)=N/C(N)=N/c2nc3ccccc3s2)c1`, the growth in the assay with NCI-H23 lung was 75.9%; with NCI-H226 lung it was 83.7%; in the assay with NCI-H322M lung it was 103%; in the assay on HOP-62 NSCLC, 101%; with NCI-H460 lung it was 93.9%; in the assay with NCI-H522 lung it was 97%. Also, the growth is 104% in the assay with A549/ATCC NSCLC; 90.3% in the assay on 786-0 renal; 112% with COLO 205 colon; 101% with DU-145 prostate; 23.5% in the assay on K-562 leukemia; 93% in the assay on MALME-3M melanoma. In addition, the growth in the assay on MDA-MB-231 breast is 76.2%; in the assay with RXF 393 renal, 104%; in the assay on SF-268 CNS it was 78.1%; in the assay with SF-295 CNS it was 110%; with SF-539 CNS, 70.4%; in the assay with UACC-257 melanoma, 104%. For the same compound, the growth in the assay with M14 melanoma is 67.9%.

Regarding `Cn1ccnc1C(=O)/C=C/c1ccc(NC(=O)c2ccc(F)cc2)cc1`, the growth with NCI-H23 lung was 13.4%; with NCI-H226 lung it was 45.3%; in the assay with NCI-H322M lung, 46.3%; with HOP-62 NSCLC it was 64.5%; with NCI-H460 lung, -19.7% (active); in the assay on NCI-H522 lung, 17.4%. In addition, the growth with A549/ATCC NSCLC is 34.8%; in the assay on 786-0 renal, 22.1%; in the assay with COLO 205 colon, 75.4%; in the assay with DU-145 prostate, 9.78% (active); with K-562 leukemia, 15%; with MALME-3M melanoma it was 87.8%. Also, the growth in the assay on MDA-MB-231 breast is 22.1%; with SF-268 CNS, 21.8%; with SF-295 CNS, 52.5%; in the assay on SF-539 CNS, -3.29% (active); with UACC-257 melanoma it was 84.2%.

Take `CCNC(=O)N1CCc2cc(OC)c(OCCc3ccc(OC)c(N)c3)cc2C1c1ccc(C)cc1C` (stereo unspecified): the growth in the assay with NCI-H23 lung is 20%; with NCI-H226 lung it was 42.9%; in the assay on NCI-H322M lung it was 40.7%; with HOP-62 NSCLC, 26.9%; in the assay on NCI-H460 lung, 2.6% (active); in the assay with NCI-H522 lung, -30.2% (active). The growth was 9.14% (active) with A549/ATCC NSCLC; 13.3% with 786-0 renal; 13.3% in the assay on COLO 205 colon; 16.4% in the assay with DU-145 prostate; 15.1% with K-562 leukemia; 62.6% with MALME-3M melanoma. Besides, the growth in the assay with MDA-MB-231 breast is 15%; in the assay on RXF 393 renal, 7.54% (active); in the assay on SF-268 CNS it was 26.1%; with SF-295 CNS, 16.1%; with SF-539 CNS, 13.6%; in the assay with UACC-257 melanoma it was 49.1%. For the same compound, the growth in the assay with M14 melanoma is 16.5%.
